Laboratory results published in PubChem BioAssay (NCATS).
Inconclusive results are not listed. Active and inactive are the calls of the source. Calls follow the shape of the dose curve; as a rule, active = well fitted activation curve with a large enough effect; inconclusive = small, poorly fitted or top-dose-only effect; inactive = no such curve, though single readings can be large or run the other way.

Molecular target: Rap guanine nucleotide exchange factor 3 (Homo sapiens) (UniProt O95398)
Assay: Confirmatory qHTS for agonist of cAMP-regulated guanine nucleotide exchange factor 3 (EPAC1) (AID 1645881); also: nearly all actives have a fitted effect of over 75% in size;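 as to activation: EPAC1 catalysed release of BODIPY-GDP from Rap1B seen as fluorescence loss; 100% = effect of cAMP agonist control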
Settings: EPAC1 Rap1B BODIPY-GDP exchange fluorescence; series mostly up to 154 µM; activation: at the top concentration
Potency is read from the fitted curve at half-maximal effect.

Rap guanine nucleotide exchange factor 3 (Homo sapiens), sequence (O95398 whole entry, looked up): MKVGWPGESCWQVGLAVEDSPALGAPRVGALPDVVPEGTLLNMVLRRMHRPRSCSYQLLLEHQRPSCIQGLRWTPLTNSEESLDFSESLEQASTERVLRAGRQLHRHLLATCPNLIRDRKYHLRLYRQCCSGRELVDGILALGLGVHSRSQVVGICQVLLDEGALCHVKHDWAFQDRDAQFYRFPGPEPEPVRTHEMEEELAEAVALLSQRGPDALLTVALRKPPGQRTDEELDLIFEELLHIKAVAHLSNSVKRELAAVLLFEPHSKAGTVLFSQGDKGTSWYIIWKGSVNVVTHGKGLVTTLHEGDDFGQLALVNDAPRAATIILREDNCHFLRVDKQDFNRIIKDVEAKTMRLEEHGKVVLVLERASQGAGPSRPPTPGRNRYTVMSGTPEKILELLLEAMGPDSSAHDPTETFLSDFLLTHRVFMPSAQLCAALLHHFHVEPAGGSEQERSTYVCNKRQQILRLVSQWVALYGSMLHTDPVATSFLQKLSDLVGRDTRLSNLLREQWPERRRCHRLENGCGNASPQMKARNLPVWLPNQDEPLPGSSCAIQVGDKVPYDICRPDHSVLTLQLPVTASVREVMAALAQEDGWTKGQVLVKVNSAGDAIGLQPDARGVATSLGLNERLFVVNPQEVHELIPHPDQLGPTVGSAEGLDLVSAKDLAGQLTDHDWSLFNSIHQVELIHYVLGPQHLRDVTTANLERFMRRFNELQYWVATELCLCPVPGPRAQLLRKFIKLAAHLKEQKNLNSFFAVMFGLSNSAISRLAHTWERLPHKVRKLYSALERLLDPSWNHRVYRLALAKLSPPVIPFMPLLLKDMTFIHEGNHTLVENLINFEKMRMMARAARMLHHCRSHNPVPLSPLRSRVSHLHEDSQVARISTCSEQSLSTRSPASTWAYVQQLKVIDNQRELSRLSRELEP

Row | Compound | activation | Potency
1 | COc1ccccc1[C@@]1(C)ON(c2ccccc2C(F)(F)F)C1=O | 14.5% (inactive) | –
2 | FC(F)(F)C1=Nc2cccc3cccc(c23)N1 | 3.49% (inactive) | –
3 | O=C(NC1CC1)C1CCN(S(=O)(=O)c2cc([N+](=O)[O-])ccc2Cl)CC1 | 8.26% (inactive) | –
4 | Cc1ccccc1C(=O)Nc1ccccc1N1CCCCC1 | 21.4% (inactive) | –
5 | Cc1cccc(NC(=O)CNC(=O)CCc2nc3sc4c(c3c(=O)[nH]2)CCCC4)c1C | 7.63% (inactive) | –
6 | O=C(CSc1nnc(-c2ccco2)c(-c2ccco2)n1)c1ccccc1 | 12.3% (inactive) | –
7 | C/C(=N/NS(=O)(=O)c1ccc(C(C)(C)C)cc1)c1ccc2c(c1)OCO2 | 14.6% (inactive) | –
8 | CN1CCc2nc3sc(C(=O)C45CC6CC(CC(C6)C4)C5)c(N)c3cc2C1 | 11.3% (inactive) | –
9 | COCCNc1nc(Oc2cccc(F)c2)c2sccc2n1 | 17.4% (inactive) | –
10 | CCN1CC=C2C(C#N)=C(N)C(C#N)(C#N)C(CCc3ccccc3)C2C1 (centres undefined) | – | 50.1 µM (active)
11 | CCCCOC(=O)CCn1c(=S)oc2ccccc21 | 15.8% (inactive) | –
12 | CC(C)=CCc1c(O)cc(O)c2c1OC(c1ccc(O)cc1)CC2=O (centres undefined) | 18.4% (inactive) | –
13 | CC(C)C[C@H]1COCCS(=O)(=O)N1Cc1ccc(Cl)c(Cl)c1 | 4.46% (inactive) | –
14 | CCC(C)(C)c1ccc(Oc2ccc(N)cc2)cc1 | 8.02% (inactive) | –
15 | O=C(NC1(O)C(=O)c2ccccc2C1=O)c1ccccc1 | 2.09% (inactive) | –
16 | C=Cc1ccc(CC2(C)C(=O)Nc3ccc(Cl)cc32)cc1 (centres undefined) | 24.3% (inactive) | –
17 | Cc1cc2c(C)nc(N/N=C/c3ccc(F)cc3)nc2o1 | -2.05% (inactive) | –
18 | Cc1cc(C)c2c(CN3CCC(C)CC3)cc(=O)oc2c1 | 2.36% (inactive) | –
19 | Cn1c(=O)c2c(nc(NCCc3ccccc3)n2CC(=O)NCCc2ccccc2)n(C)c1=O | 4.15% (inactive) | –
